Results on 36 molecules are retold here after the supplement of paper PMC12339681.

Structures can show the parent of a compound that is named as a salt.

The assay has as its system PBMC-derived induced microglia-like cells (piMGLC). The assay can be described thus: synaptosome phagocytic index relative to DMSO control (fraction of DMSO); higher = more phagocytosis. Particulars: concentration: 10 uM (2 uM for compounds listed in Table S2); pretreatment time: 24 h; assay time: 3 h.
On to `CC/C(=C(/CC)c1ccc(O)cc1)c1ccc(O)cc1` [Diethylstilbestrol], for which the synaptosome phagocytic index is 0.638.

With `CN(C)c1ncc(/C=C/c2nc3ccc(OCCF)cc3o2)s1`, the synaptosome phagocytic index was found to be 0.356.

With `Nc1nc2[nH]cc(CCc3ccc(C(=O)N[C@@H](CCC(=O)O)C(=O)O)cc3)c2c(=O)[nH]1` [Pemetrexed_(disodium_hemipenta_hydrate)], the synaptosome phagocytic index was determined as 1.03.

In the case of `Cc1ccc(-c2ncn(-c3ccc(Nc4nccc(-c5cccc(N6CCOCC6)c5)n4)cc3)n2)cn1`, the synaptosome phagocytic index turned out to be 0.167.

In the case of `COc1ccc2[nH]cc(CCNC(C)=O)c2c1` [Melatonin], the synaptosome phagocytic index came to 0.577.

`CCc1cc(F)c2nc(N3CCC(NC4CCOCC4)CC3)c(-c3nc(C)no3)c(C)c2c1`: the synaptosome phagocytic index is 1.21.

On to `CCN(CC)CC(=O)Nc1c(C)cccc1C` [Lidocaine], for which the synaptosome phagocytic index was found to be 0.907.

In the case of `N#Cc1cccc(C(=O)Nc2cc(-c3ccccc3)nn2-c2ccccc2)c1`, the synaptosome phagocytic index is 0.299.

`N=C(N)NC(=O)Cc1c(Cl)cccc1Cl` [Guanfacine_(hydrochloride)]: the synaptosome phagocytic index was 1.13.

For the molecule `CCc1cc2c(cc1N1CCC(N3CCOCC3)CC1)C(C)(C)c1[nH]c3cc(C#N)ccc3c1C2=O` [Alectinib], the synaptosome phagocytic index was found to be 0.538.

Take `COc1ccc(NS(=O)(=O)c2ccc(N)cc2)nn1` [Sulfamethoxypyridazine]: the synaptosome phagocytic index came out at 1.03.

Take `CN(C)C(=O)c1cc2cnc(Nc3ccc(N4CCNCC4)cn3)nc2n1C1CCCC1` [Ribociclib]: the synaptosome phagocytic index is 0.78.

As for `Nc1nc(=O)[nH]cc1F` [Flucytosine], the synaptosome phagocytic index is 0.853.

In the case of `COc1ncccc1-c1cnn2ccc(N3CCN(C(=O)OC(C)C)CC3)nc12`, the synaptosome phagocytic index was determined as 0.708.

For the molecule `CO[C@H]1C(=O)[C@]2(C)[C@@H](OC)C[C@H]3OC[C@@]3(OC(C)=O)[C@H]2[C@H](OC(=O)c2ccccc2)[C@]2(O)C[C@H](OC(=O)[C@H](O)[C@@H](NC(=O)OC(C)(C)C)c3ccccc3)C(C)=C1C2(C)C` [Cabazitaxel], the synaptosome phagocytic index was found to be 0.833.

Take `CNS(=O)(=O)Cc1ccc2[nH]cc(CCN(C)C)c2c1` [Sumatriptan_(succinate)]: the synaptosome phagocytic index came out at 0.992.

With `CO[C@H]1C[C@@H]2CC[C@@H](C)[C@@](O)(O2)C(=O)C(=O)N2CCCC[C@H]2C(=O)O[C@H]([C@H](C)C[C@@H]2CC[C@@H](OCCO)[C@H](OC)C2)CC(=O)[C@H](C)/C=C(\C)[C@@H](O)[C@@H](OC)C(=O)[C@H](C)C[C@H](C)/C=C/C=C/C=C/1C` [Everolimus], the synaptosome phagocytic index came out at 0.223.

For the molecule `COc1ccc(C[C@@H]2c3cc(OC)c(OC)cc3CC[N@+]2(C)CCC(=O)OCCCCCOC(=O)CC[N@@+]2(C)CCc3cc(OC)c(OC)cc3[C@H]2Cc2ccc(OC)c(OC)c2)cc1OC` [Cisatracurium_(besylate)], the synaptosome phagocytic index turned out to be 0.726.

For the molecule `Nc1nc2c(ncn2COC(CO)CO)c(=O)[nH]1` [Ganciclovir], the synaptosome phagocytic index was 0.98.

As for `COCc1ccc(-c2ccc(N(C[C@@H](N)[C@@H](C)OC)C(=O)[C@@H]3C[C@H]3c3ccccn3)cc2)cc1`, the synaptosome phagocytic index was 0.794.

In the case of `CN1CC[C@H](c2c(O)cc(O)c3c(=O)cc(-c4ccccc4Cl)oc23)[C@H](O)C1` [Flavopiridol_(Hydrochloride)], the synaptosome phagocytic index stood at 0.995.

Take `CN[C@@H]1[C@H](O[C@H]2[C@H](O[C@H]3[C@H](O)[C@@H](O)[C@H](N=C(N)N)[C@@H](O)[C@@H]3N=C(N)N)O[C@@H](C)[C@]2(O)C=O)O[C@@H](CO)[C@H](O)[C@H]1O` [Streptomycin_(sulfate)]: the synaptosome phagocytic index was found to be 0.697.

Regarding `N#Cc1cccc(-c2c[nH]c3ncnc(N4CCOCC4)c23)c1`, the synaptosome phagocytic index was determined as 0.623.

As to `CC(C)(C)C(=O)NCCCC(=O)O` [Pivagabine], the synaptosome phagocytic index is 0.829.

Turning to `CCN(CC)CC#CCOC(=O)C(O)(c1ccccc1)C1CCCCC1` (stereo unspecified) [Oxybutynin], the synaptosome phagocytic index was determined as 0.889.

As to `C[C@@H](Nc1nc(N[C@H](C)C(F)(F)F)nc(-c2cccc(Cl)n2)n1)C(F)(F)F` [Vorasidenib], the synaptosome phagocytic index was 0.481.

`CCCCNc1ncc2c(-c3ccc(CN4CCN(C)CC4)cc3)cn([C@H]3CC[C@H](O)CC3)c2n1`: the synaptosome phagocytic index is 0.246.

Take `COc1cc2c(N3CCN(C(=O)Nc4ccc(OC(C)C)cc4)CC3)ncnc2cc1OCCCN1CCCCC1` [Tandutinib]: the synaptosome phagocytic index came to 0.936.

Turning to `CC1COc2c(N3CCN(C)CC3)c(F)cc3c(=O)c(C(=O)O)cn1c23` (stereo unspecified) [Ofloxacin], the synaptosome phagocytic index is 1.05.

For the molecule `COc1cn(-c2ccc(-n3cccn3)cc2F)nc(-c2ccnn2-c2ccccc2)c1=O` [Balipodect], the synaptosome phagocytic index is 0.835.

With `CN1CCN(C2=Nc3ccccc3Nc3ccccc32)CC1` [Deschloroclozapine], the synaptosome phagocytic index amounted to 0.876.

On to `CCC1(C)CC(=O)NC1=O` (stereo unspecified) [Ethosuximide], for which the synaptosome phagocytic index was 0.869.

For `OCCN1CCN(CCCN2c3ccccc3Sc3ccc(Cl)cc32)CC1` [Perphenazine], the synaptosome phagocytic index worked out at 0.197.

As to `CC(C)CCN(CCC(C)C)C(=O)c1ccc2nc(-c3ccc(C#N)cc3)c(CCCN3CCCC3)n2c1`, the synaptosome phagocytic index is 0.408.

`COc1ccc(OCCN2CCN(C(=O)c3cc4ccccc4[nH]3)CC2)cc1`: the synaptosome phagocytic index amounted to 1.22.

Turning to `CN1C(C(=O)Nc2ccccn2)=C(O)c2ccccc2S1(=O)=O` [Piroxicam], the synaptosome phagocytic index was 0.661.
